Inconclusive results are not listed. Activity calls are given as the source filed them. The calls were made as follows, unless noted: active = hit-call score of the fitted dose curve at least 0.9, where 1 is the maximum; inconclusive = response in the unintended direction; inactive = score below 0.9.
Columns and labels:
[1] = target: Oxysterols receptor LXR-alpha (Homo sapiens) (UniProt Q13133); assay: ATG_LXRa_TRANS: Attagene TRANS-FACTORIAL HepG2 Assay for human Liver X Receptor alpha (LXRa) (AID 2282980); details: HepG2 Attagene TRANS reporter, LXRa transactivation
Oxysterols receptor LXR-alpha (Homo sapiens), sequence (Q13133 whole entry, looked up, the tested form may be a part): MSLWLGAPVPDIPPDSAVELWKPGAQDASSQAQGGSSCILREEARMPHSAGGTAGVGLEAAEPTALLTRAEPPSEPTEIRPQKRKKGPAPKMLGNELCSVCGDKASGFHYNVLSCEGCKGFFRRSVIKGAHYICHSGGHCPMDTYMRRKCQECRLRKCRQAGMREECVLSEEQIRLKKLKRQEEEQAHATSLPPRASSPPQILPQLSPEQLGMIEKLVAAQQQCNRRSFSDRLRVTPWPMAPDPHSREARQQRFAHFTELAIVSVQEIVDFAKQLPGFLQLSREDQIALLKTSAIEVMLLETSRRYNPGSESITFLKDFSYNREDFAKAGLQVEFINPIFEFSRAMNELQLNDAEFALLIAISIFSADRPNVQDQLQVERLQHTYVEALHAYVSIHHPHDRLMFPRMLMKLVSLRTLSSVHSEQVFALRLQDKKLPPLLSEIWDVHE
Procedure, shortened: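 Chemical-induced reporter mRNA measured by RT-PCR with fluorescent labelling and capillary electrophoresis after 24 h dosing of transiently transfected HepG2 cells expressing exogenous NR-Gal4 chimeras; increases scored against DMSO baseline.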

[2] = target: Oxysterols receptor LXR-beta (Homo sapiens) (UniProt P55055); assay: ATG_LXRb_TRANS: Attagene TRANS-FACTORIAL HepG2 Assay for human Liver X Receptor beta (LXRb) (AID 2282981); details: HepG2 Attagene TRANS GAL4-LXRb reporter, mRNA
Oxysterols receptor LXR-beta (Homo sapiens), sequence (P55055 whole entry, looked up, the tested form may be a part): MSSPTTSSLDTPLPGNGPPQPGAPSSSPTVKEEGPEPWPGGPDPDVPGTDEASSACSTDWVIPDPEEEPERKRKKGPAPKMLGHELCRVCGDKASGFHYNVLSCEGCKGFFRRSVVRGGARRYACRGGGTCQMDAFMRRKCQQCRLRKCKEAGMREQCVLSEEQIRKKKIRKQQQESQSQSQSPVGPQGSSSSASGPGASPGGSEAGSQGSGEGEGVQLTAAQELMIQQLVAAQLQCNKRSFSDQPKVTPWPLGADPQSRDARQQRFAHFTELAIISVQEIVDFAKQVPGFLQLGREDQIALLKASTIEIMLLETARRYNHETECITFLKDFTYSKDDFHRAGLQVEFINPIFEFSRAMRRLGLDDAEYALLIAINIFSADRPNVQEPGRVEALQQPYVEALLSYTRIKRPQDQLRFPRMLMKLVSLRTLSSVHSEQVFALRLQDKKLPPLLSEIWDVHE
Procedure, shortened: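 HepG2 cells transiently transfected with multiple reporter transcription units carrying chimeric NR-Gal4 proteins acting on GAL4-UAS reporters; compound exposure 24 h. Reporter mRNA quantified by RT-PCR, 6-FAM labelling, HpaI digestion and capillary electrophoresis; gain of signal versus DMSO.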

[3] = target: Hepatocyte nuclear factor 4-alpha (Homo sapiens) (UniProt P41235); assay: ATG_HNF4a_TRANS: Attagene TRANS-FACTORIAL HepG2 Assay for human Hepatocyte Nuclear Factor 4 alpha (HNF4a) (AID 2282982); details: HepG2 HNF4a transactivation reporter, mRNA readout
Hepatocyte nuclear factor 4-alpha (Homo sapiens), sequence (P41235 whole entry, looked up, the tested form may be a part): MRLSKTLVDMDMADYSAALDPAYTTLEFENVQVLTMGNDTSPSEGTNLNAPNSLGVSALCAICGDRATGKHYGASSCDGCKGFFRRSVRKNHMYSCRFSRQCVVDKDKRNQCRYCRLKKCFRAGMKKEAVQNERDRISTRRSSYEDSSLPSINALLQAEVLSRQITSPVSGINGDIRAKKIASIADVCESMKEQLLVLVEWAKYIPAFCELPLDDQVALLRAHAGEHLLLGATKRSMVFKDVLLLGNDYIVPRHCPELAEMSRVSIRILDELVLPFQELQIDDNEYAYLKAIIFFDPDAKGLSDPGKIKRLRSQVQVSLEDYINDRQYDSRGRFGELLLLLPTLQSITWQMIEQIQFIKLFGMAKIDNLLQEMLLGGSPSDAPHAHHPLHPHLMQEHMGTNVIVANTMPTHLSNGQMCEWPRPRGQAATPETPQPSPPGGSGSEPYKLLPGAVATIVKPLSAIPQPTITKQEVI
Procedure, shortened: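 HepG2 cells transiently transfected with multiplexed GAL4-UAS reporter units responsive to chimeric NR-GAL4 proteins; compound exposure 24 h. Reporter mRNA quantified by RT-PCR, 6-FAM labelling, HpaI digestion and capillary electrophoresis; gain of signal versus DMSO baseline.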

[4] = ATG_M_32_TRANS: Attagene TRANS-FACTORIAL HepG2 Assay for M32 Transcription Factor (Internal Marker) (AID 2282984); details: HepG2 Attagene TRANS M32 internal marker reporter;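 also: transcript level of a background control reporter unit measured by RT-PCR and capillary electrophoresis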
Procedure, shortened: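 HepG2 cells transiently transfected with multiple GAL4-UAS reporter transcription units, dosed for 24 hours; reporter mRNA quantified by RT-PCR, 6-FAM primer extension, HpaI digestion and capillary electrophoresis. Gain-of-signal fitted versus DMSO baseline; internal background-control marker.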

[5] = target: Nuclear receptor subfamily 4 group A member 2 (Homo sapiens) (UniProt P43354); assay: ATG_NURR1_TRANS: Attagene TRANS-FACTORIAL HepG2 Assay for human Nuclear Receptor Related Protein 1 (NURR1) (AID 2282985); details: HepG2 Attagene TRANS reporter, mRNA readout
Nuclear receptor subfamily 4 group A member 2 (Homo sapiens), sequence (P43354 whole entry, looked up, the tested form may be a part): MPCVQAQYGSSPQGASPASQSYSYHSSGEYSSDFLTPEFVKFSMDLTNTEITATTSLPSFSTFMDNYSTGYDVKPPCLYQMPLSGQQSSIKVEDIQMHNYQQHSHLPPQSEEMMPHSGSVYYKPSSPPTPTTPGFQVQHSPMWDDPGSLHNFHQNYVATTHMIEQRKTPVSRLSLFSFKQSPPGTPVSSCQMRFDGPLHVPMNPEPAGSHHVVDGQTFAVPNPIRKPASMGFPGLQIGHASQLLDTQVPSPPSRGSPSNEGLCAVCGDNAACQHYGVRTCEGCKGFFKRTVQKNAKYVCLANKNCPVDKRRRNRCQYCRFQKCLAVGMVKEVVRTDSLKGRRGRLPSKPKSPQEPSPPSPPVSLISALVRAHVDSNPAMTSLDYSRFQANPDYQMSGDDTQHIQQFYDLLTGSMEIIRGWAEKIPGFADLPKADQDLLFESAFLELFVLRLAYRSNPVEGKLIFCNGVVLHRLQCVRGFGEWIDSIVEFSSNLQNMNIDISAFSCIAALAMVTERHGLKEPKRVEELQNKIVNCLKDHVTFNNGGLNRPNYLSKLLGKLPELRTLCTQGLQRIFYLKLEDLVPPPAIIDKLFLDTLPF
Procedure, shortened: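 HepG2 cells transiently transfected with GAL4-UAS reporter units and chimeric NR-Gal4 constructs; chemical exposure 24 h. Reporter mRNA quantified by RT-PCR, fluorescent labelling and capillary electrophoresis; gain of signal fitted relative to DMSO baseline.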

[6] = target: Transcriptional activator Myb (Homo sapiens) (UniProt P10242); assay: ATG_Myb_CIS: Attagene CIS-FACTORIAL HepG2 Assay for human Myeloblastosis (Myb) Proto-Oncogene Transcription Factor (AID 2282986; active = hit-call score of the fitted dose curve at least 0.9, where 1 is the maximum; inactive = score below 0.9); details: HepG2 Attagene CIS-FACTORIAL Myb reporter transcription; actives raise or lower the signal
Transcriptional activator Myb (Homo sapiens), sequence (P10242 whole entry, looked up): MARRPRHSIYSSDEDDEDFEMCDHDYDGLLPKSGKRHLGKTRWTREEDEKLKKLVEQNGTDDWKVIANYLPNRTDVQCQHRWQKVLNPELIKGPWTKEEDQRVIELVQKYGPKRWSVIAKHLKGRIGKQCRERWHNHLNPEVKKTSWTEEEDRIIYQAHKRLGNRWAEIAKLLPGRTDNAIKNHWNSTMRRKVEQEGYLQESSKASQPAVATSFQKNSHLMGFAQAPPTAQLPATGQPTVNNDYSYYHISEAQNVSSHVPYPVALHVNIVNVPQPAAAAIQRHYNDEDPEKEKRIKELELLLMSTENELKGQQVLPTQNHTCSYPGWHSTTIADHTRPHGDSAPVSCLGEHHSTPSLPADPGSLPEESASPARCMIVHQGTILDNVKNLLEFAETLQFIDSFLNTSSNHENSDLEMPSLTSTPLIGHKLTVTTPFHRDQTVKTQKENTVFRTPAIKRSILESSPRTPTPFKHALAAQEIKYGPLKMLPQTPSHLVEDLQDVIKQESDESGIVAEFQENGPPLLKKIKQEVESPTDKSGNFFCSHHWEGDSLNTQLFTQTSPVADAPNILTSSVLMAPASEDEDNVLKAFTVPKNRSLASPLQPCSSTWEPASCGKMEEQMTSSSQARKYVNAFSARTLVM
Procedure, shortened: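 HepG2 cells were transiently transfected with cis-regulated multiple reporter transcription units reflecting endogenous Myb activity, then exposed to compound for 24 hours. Reporter mRNA was measured by RT-PCR with capillary electrophoresis; bidirectional fitting versus DMSO baseline.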

[7] = target: Nuclear respiratory factor 1 (Homo sapiens) (UniProt Q16656); assay: ATG_NRF1_CIS: Attagene CIS-FACTORIAL HepG2 Assay for human Nuclear Respiratory Factor 1 (NRF1) Orphan Gene (AID 2282987; active = hit-call score of the fitted dose curve at least 0.9, where 1 is the maximum; inactive = score below 0.9); details: HepG2 NRF1 cis-element reporter, Attagene multiplex; actives raise or lower the signal
Nuclear respiratory factor 1 (Homo sapiens), sequence (Q16656 whole entry, looked up): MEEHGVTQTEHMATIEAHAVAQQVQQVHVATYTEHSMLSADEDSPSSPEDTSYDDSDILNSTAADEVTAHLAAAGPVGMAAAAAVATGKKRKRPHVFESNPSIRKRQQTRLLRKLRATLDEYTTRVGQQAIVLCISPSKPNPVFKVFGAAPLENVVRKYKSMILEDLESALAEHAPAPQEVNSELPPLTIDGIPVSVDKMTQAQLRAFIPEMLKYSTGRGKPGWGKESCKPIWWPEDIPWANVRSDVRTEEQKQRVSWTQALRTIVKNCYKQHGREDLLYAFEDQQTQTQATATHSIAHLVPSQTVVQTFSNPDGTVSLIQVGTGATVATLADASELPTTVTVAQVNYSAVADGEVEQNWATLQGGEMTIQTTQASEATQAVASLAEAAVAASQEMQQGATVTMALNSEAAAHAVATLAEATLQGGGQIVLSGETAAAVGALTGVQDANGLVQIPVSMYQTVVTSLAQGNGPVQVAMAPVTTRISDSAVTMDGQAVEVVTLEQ
Procedure, shortened: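 HepG2 cells transiently transfected with multiple reporter transcription units under cis-regulatory promoter control, so endogenous transcription-factor activity is read. After 24 h compound exposure, reporter mRNA quantified by RT-PCR, fluorescent labelling, HpaI digestion and capillary electrophoresis; bidirectional fitting versus DMSO.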

[8] = ATG_M_06_TRANS: Attagene TRANS-FACTORIAL HepG2 Assay for M06 Transcription Factor (Internal Marker) (AID 2282983); details: HepG2 Attagene TRANS M06 internal marker reporter;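 also: reporter transcript level by RT-PCR then capillary electrophoresis fluorescence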
Procedure, shortened: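 Cells: HepG2, transient multi-reporter transfection. Exposure: 24 h. Detection: RT-PCR, 6-FAM labelling, HpaI digestion (2 h, 37 °C), capillary electrophoresis. Baseline: DMSO.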

Measured: AC50

CCCCCCCCCCCCCCC
inactive: [2] | [6] | [7]

CCCCCCCCCCCCCCCC(=O)OC
inactive: [2] | [3] | [4] | [6] | [7]

CC(=O)Nc1ccc(O)cc1
inactive: [8] | [4] | [6]

O=C(F)C(F)(F)C(F)(F)C(F)(F)C(=O)F
not listed: [1] | [2]
inactive: all other assays above

CCO[Si](C)(C)OCC
not listed: [1] | [8]
inactive: all other assays above

CCCCCCCCCCCC
not listed: [1] | [3]
inactive: all other assays above

Cc1cncc(C)c1
inactive: [3] | [6] | [7]

CCC(=O)O
inactive: [3] | [4] | [6] | [7]

O=C(CCCN1CCC(O)(c2ccc(Cl)cc2)CC1)c1ccc(F)cc1
inactive: [6]

c1cc[nH]c1
inactive: [8] | [6] | [7]

CCCCC(CC)C(=O)OCCOCCOCCOCCOC(=O)C(CC)CCCC (stereo not given)
inactive: [4] | [5] | [6] | [7]

Cn1sccc1=O
active: [7] 170 µM
inactive: [4] | [6]

CC(C)c1c(C(=O)Nc2ccccc2)c(-c2ccccc2)c(-c2ccc(F)cc2)n1CC[C@@H](O)C[C@@H](O)CC(=O)O
inactive: [8] | [4] | [6]

CCOC=O
inactive: [3] | [8] | [6] | [7]

N=C(N)c1ccc(OCCCCCOc2ccc(C(=N)N)cc2)cc1
inactive: [8] | [6] | [7]

COc1ccc(C#N)cc1
not listed: [1] | [5]
inactive: all other assays above

CCCCCCCCCC=CCC1CC(=O)OC1=O (stereo not given)
inactive: [6] | [7]

NCCN
inactive: [4] | [6] | [7]

COC(=O)C(F)(F)C(F)(F)C(F)(F)F
inactive: [2] | [4] | [6] | [7]

CCC(C)c1ccccc1O (stereo not given)
inactive: [5] | [6] | [7]

O=S(=O)(O)c1ccc2cc(O)ccc2c1
inactive: [3] | [4] | [6] | [7]

Cc1cccc2c1ccc1ccccc12
inactive: [3] | [4] | [5] | [6] | [7]

CC=O
inactive: [2] | [6] | [7]

NC(C(F)(F)F)C(F)(F)F
inactive: [4] | [5] | [6] | [7]

C=CC(=O)OCC(CO)(COCC(COC(=O)C=C)(COC(=O)C=C)COC(=O)C=C)COC(=O)C=C
inactive: [3] | [8] | [4]
active: [6] 7.52 µM | [7] 14.9 µM

COC(=O)C(F)(F)C(F)(F)C(F)(F)C(F)(F)C(F)(F)F
inactive: [3] | [8] | [4] | [6] | [7]

Clc1ccc2c(Cl)ccnc2c1
inactive: [3] | [8] | [4] | [6] | [7]

CCOC=C(C(=O)OCC)C(=O)OCC
not listed: [1] | [5]
inactive: all other assays above

Oc1c(Cl)ccc(Cl)c1Cl
not listed: [1] | [5]
inactive: all other assays above

COC(=O)CC(C(C)=O)C(=O)OC (stereo not given)
inactive: [3] | [8] | [6] | [7]

Cc1ccc(C)c(S(=O)(=O)O)c1
not listed: [2] | [3]
inactive: all other assays above

CCCCCCCCCCCC[N+](C)(C)CCCCCCCCCCCC
active: [3] 58.1 µM
not listed: [1] | [5]
inactive: all other assays above

COc1cc([N+](=O)[O-])ccc1N
inactive: [2] | [6] | [7]

CCCCCCC(C)(C)C(=O)O
inactive: [4] | [6] | [7]

CC1CCC(CO)CC1 (stereo not given)
not listed: [1]
inactive: all other assays above

CS(=O)(=O)c1ccc([C@@H](CC2CCCC2)C(=O)Nc2cnccn2)cc1Cl
inactive: [2] | [8] | [4] | [6]

CCCCCCCCCCCC(=O)NCCCN(C)C
inactive: [6] | [7]

— PubChem BioAssay (EPA / NIEHS)
